# Data from ChEMBL document CHEMBL3433997, “St. Jude Leishmania screening dataset” (2016).
# Target: Glucose transporter (Leishmania mexicana) (UniProt O61059)
# Assay: ST_JUDE_LEISH: Cytotoxicity at 2uM final concentration against transgenic Leishmania Mexicana promastigotes LmGT2 that are glucose transport deficient and complemented with the L. Mexicana glucose transporter 2. Activity is measured by DNA content using SYBR green in vitro
# Assay type: functional
row,Compound,inhibition
1,CC1CC1C(=O)NC1CCN(CC2(c3ccccc3)CCCCC2)CC1 (stereo not given),-0.67%
2,O=C(CCn1c2ccccc2c2ccccc21)NN=Cc1ccco1,4.19%
3,CCN1CCC(N(Cc2ccc(-c3ccc(Cl)cc3)cc2)C(=O)Cn2c(CCc3cccc(F)c3F)cc(=O)c3ccccc32)CC1,7.94%
4,CCOc1cc(C(C)C)ccc1N1CCN(CCCCNC(=O)c2ccc(NC(=O)c3ccc(Cl)cc3)cc2)CC1,2.86%
5,O=C(N[C@@H](CC1CCCCC1)C(=O)NCCN1CCOCC1)c1ccc(O)c(-c2ccc(Cl)c(Cl)c2)c1,0.27%
6,CC(=O)Nc1ccc(CN(Cc2ccc(OC(C)(C)C)cc2)Cc2ccc3c(c2)OCCO3)cc1,6.45%
7,COc1ccc2nccc(N3CCC(SCCNCc4ccc5c(n4)NC(=O)CO5)C3)c2n1 (stereo not given),2.08%
8,O=C(COc1cnc2ccccc2n1)Nc1ccccc1Sc1ccc(Cl)cc1,3.2%
9,COc1ccc(CCNCCCCCCNCCc2ccccc2Cl)cc1OC,1.91%
10,COc1ccc2nccc([C@@H](O)CN3CCC(NCc4cc5oc(=O)n(C)c5cc4F)CC3)c2c1,0.86%
11,CCOc1cc(C(=O)Nc2cccnc2)cc(Br)c1OCCC(C)C,-0.8%
12,COC(=O)c1cccc(N2CCN(CCCNC(=O)/C(=C/C=C/c3cc4cc(Cl)c(Cl)cc4[nH]3)OC)CC2)c1,-1.57%
13,Cc1cc(-c2ccc(CN3Cc4ccccc4C3)cc2)ccc1S(=O)(=O)NCCN1CCCC1,11%
14,COc1nc2c(CCN3CCC(NCc4ccc5c(c4)NC(=O)CO5)CC3)c(Cl)cnc2cc1F,1.45%
15,O=C(Nc1cccc(F)c1)N[C@H]1CCN(CCCCCNC(=O)C2CC2c2ccc(Cl)c(Cl)c2)C1 (stereo not given in full),0.83%
16,Cc1noc(-c2ccc3c(c2)CCN(CCC2CCC(NC(=O)/C=C/c4ccc(F)cc4)CC2)CC3)n1 (stereo not given),-0.23%
17,CCc1cn2c3c(cc(C(=O)N[C@@H](Cc4ccccc4)[C@H](O)CNC4CCCCC4)cc13)N(CC)S(=O)(=O)CC2,-3.68%
18,CC1CCCCC1N(C)C1CCN(CCCNC(=O)C=Cc2ccc(Cl)cc2Cl)CC1 (stereo not given),1.66%
19,CO/C(=C\C=C\c1cc2cc(Cl)c(Cl)cc2[nH]1)C(=O)NC1CCN(CCCc2ccccc2)CC1,2.46%
20,Cc1ccc(C(=O)Nc2cccc(-c3ccc(N4CCN(C)CC4)nn3)c2)cc1[N+](=O)[O-],-1.16%

row,Compound,inhibition
1,O=C(Nc1nccs1)c1cn(-c2ccccc2)nc1-c1ccc(Cl)s1,3.16%
2,Cc1cc(NCCC(=O)Nc2ccccc2)nc(NCc2ccccc2C)n1,7.37%
3,Clc1ccc(OCc2ccccc2)c(-c2nc(-c3nc4ccc(Cl)cc4[nH]3)cs2)c1,3.09%
4,COc1ccc2[nH]cc(C3CCN(CCC4CCN(C(=O)/C=C/c5ccc(Cl)c(Cl)c5)CC4)CC3)c2c1,1.93%
5,CC1(C)NC(N)=NC(=N)N1OCCSc1ccc(Cl)c(Cl)c1,9.66%
6,CS(=O)(=O)Nc1ccc2c(C3CCN(CCC4CCN(C(=O)/C=C/c5ccc(Cl)c(Cl)c5)CC4)CC3)c[nH]c2c1,4.12%
7,O=C(Nc1ccc(C(F)(F)F)cc1)Nc1cccc([N+](=O)[O-])c1,3.51%
8,Cc1cccn2c(=O)c3cc(C(=O)NC(C)c4ccccc4)c(=N)n(CCN4CCOCC4)c3nc12 (stereo not given),-1.52%
9,CC(C)c1ccc(NC(=O)c2ccc(C(=O)NC3CCN(Cc4ccsc4)C3)cc2)cc1 (stereo not given),0.52%
10,CS(=O)(=O)c1ccc(-c2nc(NCC3CCCCC3)cc(C(F)(F)F)n2)cc1,0.16%
11,CN(C)CCn1c(N)c(-c2nc3ccccc3s2)c2nc(C#N)c(C#N)nc21,3.11%
12,CCOc1cc[nH]c(=O)n1,-0.68%
13,COc1ccc2[nH]cc(C3CCN(CCCCNC(=O)c4ccc(NC(=O)c5ccc(Cl)cc5)cc4)CC3)c2c1,5.72%
14,O=C(NCc1cccs1)[C@H](Cc1ccccc1)Nc1ccnc(NCC2CCCCC2)n1,10.6%
15,CCCOc1cc2c(cc1OCCC)C(C=Cc1ccc(Cl)cc1Cl)=NC(C)C2 (stereo not given),94.4%
16,CC(C)=C(C(=O)OCc1ccccc1)N1C(=O)[C@@H](NC(c2ccccc2)(c2ccccc2)c2ccccc2)[C@H]1[S+]([O-])CC(=O)OC(C)(C)C (stereo not given in full),0.75%
17,O=C(Nc1cccc(CN2CCCN(Cc3cccc(Cl)c3)CC2)c1)c1ccc(-c2ccccc2)cc1,0.66%
18,CCNc1cc(C(=O)N[C@@H](Cc2ccccc2)[C@H](O)CNC(C)C)cc(N2CC(c3ccccc3)CCS2(=O)=O)c1 (stereo not given in full),4.05%
19,CN(C)CCCOc1ccc(-c2csc(NC(=N)NCc3ccccc3)n2)cc1,3.86%
20,Cn1nc(-c2ccc(NC(=O)Nc3cc(C(F)(F)F)cc(C(F)(F)F)c3)c(F)c2)c2cnc(NCCN3CCOCC3)nc21,3.49%
